D2 PAM-1 – Beta-Arrestin HTS for Positive Allosteric Modulators of the Human D2 Dopamine Receptor: Potentiators; D(2) dopamine receptor (Homo sapiens), P14416; DiscoveRx D2 beta-arrestin cells, luminescence, 90 min; 100% = 57 uM dopamine signal; potentiation, % (test concentration not listed); 360,000 tested, 0.23% active; AID 624464, 2012; in the data active = potentiation above about 50%
Target sequence (P14416 whole entry, looked up): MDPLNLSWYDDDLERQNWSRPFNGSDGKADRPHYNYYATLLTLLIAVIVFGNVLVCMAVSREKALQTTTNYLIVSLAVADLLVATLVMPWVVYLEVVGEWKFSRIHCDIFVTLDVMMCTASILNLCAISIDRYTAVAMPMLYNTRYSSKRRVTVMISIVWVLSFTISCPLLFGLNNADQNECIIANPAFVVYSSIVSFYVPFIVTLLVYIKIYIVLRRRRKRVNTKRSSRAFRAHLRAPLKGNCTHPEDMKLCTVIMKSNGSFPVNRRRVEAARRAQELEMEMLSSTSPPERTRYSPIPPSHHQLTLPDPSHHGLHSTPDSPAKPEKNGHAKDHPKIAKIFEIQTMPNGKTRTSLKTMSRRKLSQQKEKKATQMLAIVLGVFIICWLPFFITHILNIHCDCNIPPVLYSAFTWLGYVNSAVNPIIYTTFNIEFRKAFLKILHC
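D2 cells co-treated with compound plus 50 nM dopamine (EC20) for 90 min at 37 deg C to detect potentiation. Beta-arrestin recruitment was read as enzyme-fragment luminescence after 1 h at ambient temperature. Full response was set by 57 uM dopamine.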
D2 ag-1 – Beta-Arrestin HTS for Positive Allosteric Modulators of the Human D2 Dopamine Receptor: Agonists | D(2) dopamine receptor (Homo sapiens), P14416 | DiscoveRx PathHunter D2 beta-arrestin, luminescence, 90 min; 100% = 57 uM dopamine signal | activation, % (no concentration beside the values) | 360,000 tested, 0.084% active; in the data active = activation above about 40%
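DiscoveRx PathHunter D2 beta-arrestin cells (2,100/well) attached overnight, then compound-stimulated 90 min at 37 C in HBSS/10 mM HEPES/0.1% Tween-20 buffer; beta-galactosidase complementation read by luminescence after 1 h at ambient temperature. Dopamine 57 uM final (EC100) as control.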
D2 antagonist – HTS Assay for Allosteric Antagonists of the Human D2 Dopamine Receptor: Primary Screen for Antagonists; D(2) dopamine receptor (Homo sapiens), P14416; HEK293 TREx D2 cells, calcium flux, dopamine EC80; inhibition, % at 10 µM; 340,000 tested, 2% active; AID 485344, 2010; in the data active = inhibition above about 30%; inactive = below that, where a call was filed
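Calcium flux kinetic readout in an inducible HEK293 TREx D2 line plated overnight at 30 C. After 180 s compound exposure, an EC80 dopamine challenge follows with another 180 s kinetic read to detect antagonism.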
D2 ag-2 – HTS Assay for Allosteric Agonists of the Human D2 Dopamine Receptor: Primary Screen for Agonists; 340,000 tested, 0.53% active; activation, % at 2 µM; D(2) dopamine receptor (Homo sapiens), P14416; HEK293 T-REx D2 cells, calcium flux agonist mode;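 active = activation over 3 SD above normal in the single-dose calcium agonist read, cut at about 30% in these data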
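Calcium-flux readout, 1 cycle/sec over 180 s following compound pin transfer, in inducible HEK293 Trex D2 cells (force-coupled); dopamine controls included. Positive calcium responses during this window marked compounds as potential agonists.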
D2 PAM-2 – HTS Assay for Positive Allosteric Modulators of the Human D2 Dopamine Receptor: Primary Screen for Potentiators; AID 485347, 2010; potentiation, % at 10 µM; D(2) dopamine receptor (Homo sapiens), P14416; HEK293 T-REx D2, calcium flux, EC20 dopamine potentiation; 340,000 tested, 0.34% active;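 active = potentiation over 3 SD above the plate norm, cut at about 30% in these data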
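Potentiation of an EC20 dopamine calcium response measured kinetically over 180 s, after a preceding 180 s compound-only read flagging agonists. Cells: inducible Hek293 Trex D2 line, 4000/well, cultured overnight at 30 C before dye loading.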
Large screens that a line does not name were inactive. Most compounds without a hit are left out; they make up all but 2.4% or so of the library.

O=C(COC(=O)/C=C/c1cccc(F)c1)NNC(=O)c1ccccc1	D2 antagonist 45
O=C(COC(=O)c1nsc(Cl)c1Cl)NC1CCCCC1	none
CCN(CC(=O)NCc1ccc(Cl)cc1)C(=O)COc1cccc(Cl)c1	D2 antagonist 33
CC(C)OCCCN1C(=O)c2[nH]nc(-c3ccccc3O)c2C1c1ccccc1F (configuration not stated)	none (no result: D2 PAM-1, D2 ag-1, D2 antagonist)
COC(=O)c1ccc(NC(=O)CSc2nnnn2C2CCCCC2)cc1	D2 antagonist 41.7
Cc1cc(O)ccc1N/C=C1\CCCC1=O	D2 PAM-1 63.5
CC(C)C(=O)N1c2ncnn2C2(CCCCC2)[C@@H]2CCCC[C@@H]21	none (no result: D2 PAM-1, D2 ag-1, D2 antagonist)
COc1ccc(CC2(CO)CCN(Cc3ccncc3)CC2)cc1	none
CCOC(=O)C1CCN(Cc2cccc(Oc3ccccc3)c2)CC1	D2 ag-1 inconclusive (no result: D2 antagonist, D2 ag-2, D2 PAM-2)
COc1ccc(NC(=O)CCc2nnc3ccc(N4CCC(C)CC4)nn23)cc1	none
COc1ccc(C2=Nc3ccc(C)cc3C(c3ccccc3)N2CC(=O)NN)cc1 (configuration not stated)	D2 antagonist 107.7
CCCCOC(=O)c1ccc(OC(=O)c2cccnc2)cc1	D2 antagonist 31
O=C(Nc1ccc2nc(SCC(=O)N3CCCC3)sc2c1)c1cccc(Br)c1	none (no result: D2 PAM-1, D2 ag-1, D2 antagonist, D2 ag-2)
COc1ccc(NC(=O)CCCCC(=O)Nc2ccc(OC)cc2OC)c(OC)c1	none (no result: D2 antagonist, D2 ag-2, D2 PAM-2)
CC(C)c1ccc(NC(=O)CN2CCN(c3ccccn3)CC2)cc1	none
Cc1cccc(C(=O)NCC(=O)OC(C)C(=O)Nc2ccc(Cl)cn2)c1 (configuration not stated)	D2 antagonist 37
CC(=O)N(c1ccccc1)c1nc(C)cc(C)c1C#N	D2 antagonist 35
CC(C)c1nn2c(=O)cc(COC(=O)CNC(=O)c3ccccc3Cl)nc2s1	none (no result: D2 PAM-1, D2 ag-1, D2 antagonist)
COc1cccc(CN(C)C(=O)CNC(=O)c2cccs2)c1OC	D2 antagonist 38
O=C(NCCc1ccc(O)c(O)c1)C1COc2ccccc2O1 (configuration not stated)	D2 ag-1 41
CCN(CC(=O)Nc1c(F)cccc1F)C(=O)Cc1c(C)nc2ccccc2c1C	none
CC(C)CN1C(=O)C(=O)N(CC(=O)NC(C)CCc2ccccc2)C1=O (configuration not stated)	D2 antagonist 52
O=C(c1ccc(F)cc1)N(NC(=O)C(O)(c1ccccc1)c1ccccc1)c1ccccc1	D2 antagonist 40
COc1cc(Cl)c(CC(=O)c2c[nH]c3ccccc23)cc1OC	D2 antagonist 32.5
CCCCN(C)C(=O)CN1C(=O)CCn2nc(-c3cn(C)c4ccccc34)cc21	none (no result: D2 PAM-1, D2 ag-1, D2 antagonist)
O=C(NNC(=O)c1ccccc1Cl)c1cccs1	D2 PAM-2 32 (no result: D2 ag-2)
Cc1ccc(S(=O)(=O)N(CC(=O)N2CCCCC2)c2cccc(C)c2)cc1	D2 antagonist 31.8
Cc1cc(Nc2ccccc2)nn1C(=O)c1ccc(Cl)cc1	none
CCCCC(Sc1nc2cc3c(cc2c(=O)n1CCCC(=O)NCc1ccc(OC)cc1)OCO3)C(=O)OCC (configuration not stated)	none (no result: D2 PAM-1, D2 ag-1, D2 antagonist)
O=C(/C=C/c1ccco1)NCC1OCCc2ccccc21 (configuration not stated)	D2 antagonist 31
Cc1cccc(N(CC(=O)N2CCCC2)S(=O)(=O)c2ccccc2)c1	none (no result: D2 antagonist, D2 ag-2, D2 PAM-2)
CCCCn1c(N)nc2ccccc21	D2 antagonist 31
CCOC(=O)C1CCCN(C/C=C/c2ccccc2)C1 (configuration not stated)	D2 antagonist 30.5
COc1ccc(-n2nc([N+](=O)[O-])c(=NCCc3ccc(Cl)cc3)n2O)cc1	D2 PAM-1 87

Screening data (PubChem BioAssay)
